Measurements from ChEMBL document CHEMBL4513216, “Probing the Open Global Health Chemical Diversity Library for Multistage-Active Starting Points for Next-Generation Antimalarials” (ACS Infect Dis, 2020).
Screen size: about 68,000 compounds; about 2,700 (4%) showed an effect of 50% or more. Many of the other results were omitted from the sample, so strong results are more common in it than they were.

test system: Plasmodium berghei; test: Screen against P. berghei liver stage (PbLuc), transformed with Luciferase, at 2uM; format: functional, HepG2; conditions: tested at 2 uM

Row | Structure (SMILES) | INHIBITION [%]
1 | COc1cc(CN2CCC(COCc3ccccc3)CC2)cc(OC)c1 | 55.25
2 | Nc1cc2c(nn1)CCN(C(=O)CC1CCCCC1)C2 | 38.76
3 | CCS(=O)(=O)CC(=O)Nc1ccccc1N1CCc2ccccc21 | 6.07
4 | COc1ccc(C)c2c1N(C(=O)c1cnc3onc(C)c3c1)CCC2 | 47.2
5 | O=C(C1CCCCO1)N1CCc2ncnc(NCc3ccon3)c2CC1 (stereo not given) | 59.58
6 | CC1CN(CCC(=O)NCCc2cccnc2)Cc2ccccc2O1 (stereo not given) | 52.3
7 | CCC1CCCCN1Cc1ncc(C(C)(C)C)o1 (stereo not given) | 70.27
8 | Cc1c(C2N3CC4(C(C)C)CN2CC(C(C)C)(C3)C4=O)[nH]c(=O)[nH]c1=O (stereo not given) | -2.5
9 | COc1cccc(CCn2ccnc2-c2cn(C3CCNCC3)nn2)c1 | -14.82
10 | CCN1CCC2(CC1)CC(NCc1cccs1)c1ccccc1O2 (stereo not given) | -5.2
11 | CC(CNC(=O)NCc1ccsc1)CC1(C)OCCO1 (stereo not given) | -35.5
12 | CN(C)C(=O)CN1CC=C(c2cnn(Cc3ccccc3)c2)CC1 | 21.95
13 | CC(C)c1cc(C2CCCN2C(=O)CN2C(=O)OC(C)(C)C2=O)no1 (stereo not given) | 64.74
14 | Cc1cc(-c2ccc(=O)n(C3CCN(S(=O)(=O)N(C)C)CC3)n2)c(C)o1 | -34.37
15 | CCc1ncc(C(=O)N2CCN(C(=O)COc3ccccc3)CC2)cn1 | -28.5
16 | CCc1ccc(C(=O)N2CCN(CC(O)CC)CC2)o1 (stereo not given) | 5.59
17 | CCNC(=O)C(C)NC(=O)Nc1ccccc1Cl (stereo not given) | 12.43
18 | Cc1cc(C(F)(F)F)nc(C2COCCN2S(C)(=O)=O)n1 (stereo not given) | 6.64
19 | O=C1CC(c2ccc(C(=O)O)cc2)c2ncn(-c3ccccc3)c2N1 (stereo not given) | -29.53
20 | Fc1cccc(C(NCc2ncc[nH]2)c2ccccc2)c1 (stereo not given) | 14.52
21 | O=C(CNC(=O)Nc1c(F)cccc1Oc1ccccc1)NC1CC1 | -40.7
22 | Cc1cc(NCCCNS(C)(=O)=O)nc2ccccc12 | 20.88

Row | Structure (SMILES) | INHIBITION [%]
23 | Cc1nc(C(NS(=O)(=O)N(C)C)c2ccccc2F)no1 (stereo not given) | -1.56
24 | F[C@@H]1CN(CC2CC2)C[C@@H]1OCc1nc2cnccc2[nH]1 | 25.94
25 | COc1c[nH]c(C(=O)Nc2nc(C(C)(C)C)cs2)cc1=O | 34.71
26 | CN(C)C(=O)COCc1cncc2c1CCN(Cc1ccccn1)C2 | 41.93
27 | CS(=O)(=O)Nc1cccc(C(=O)Nc2ccc3c(c2)C(=O)NC3)c1 | -7.99
28 | Cc1cnc(C(=O)N2C[C@@H]3CC[C@H]2CN(Cc2cscn2)C3)[nH]1 | -0.62
29 | CNC(=O)C1CCN(c2ncnc3c2CCN(C(=O)C2CC2)C3)C1 (stereo not given) | 16.53
30 | C=C(C)CNC(=O)C1CCC(=O)N(C2CCCC2)C1 (stereo not given) | 2.52
31 | CN(Cc1nc(Cc2ccccc2F)no1)CC1Cc2ccccc2O1 (stereo not given) | 60.9
32 | NC(=O)CCC1CCCN(Cc2cnc(N3CCCCC3)nc2)C1 (stereo not given) | 44.23
33 | Cc1nc(O)c2nnn(C[C@H]3CCCN3C(=O)C(C)(C)C)c2n1 | -47.12
34 | Cc1cc(N(C)C)nc(N2CCn3c(C)nnc3C2)n1 | 29.13
35 | Cc1ccc(C)c(OC2CCN(C(=O)c3ccc(C)[nH]c3=O)CC2)c1 | 54.85
36 | CC(=O)NCCc1ccc(S(=O)(=O)Nc2ccc(C)cc2F)s1 | 22.16
37 | Cc1ncc(CNC2CC(=O)N(CCc3cccc(Cl)c3)C2)n1C (stereo not given) | -15.29
38 | C[C@@H]1CN(c2nc3c(cc2C(N)=O)CCC3)CC[C@@]1(O)C1CCC1 | 2.79
39 | Cc1ccc(CNC(C)c2ccc(N3CCN(C)CC3)c(F)c2)o1 (stereo not given) | 14.89
40 | CC(C(=O)Nc1ccc(N2CCOCC2)nc1)n1cncn1 (stereo not given) | 43.32
41 | CC(NC(=O)c1ccc(=O)n(C)c1)c1ccccc1-n1cccn1 (stereo not given) | 51.64
42 | CCC(O)CN1CCN(C(=O)CCSC)CC1 (stereo not given) | -38.59
43 | O=S1(=O)C[C@@H]2[C@H](C1)N(Cc1ccc3ccccc3c1)CCN2CC1CC1 | 20.91
44 | Cc1oc(C(=O)O)cc1S(=O)(=O)Nc1cc(Cl)ccc1F | 16.64

Row | Structure (SMILES) | INHIBITION [%]
45 | Cc1ccc2c(n1)N(CCN(C)C)CCN(C(=O)c1cccs1)C2 | -29.61
46 | O=C([C@H]1CC[C@@H]2[C@@H](CCN2Cc2nccs2)O1)N1CCOCC1 | 77.07
47 | COc1ccc(C)c2c1N(C(=O)c1cnc(C)s1)CCC2 | 18.01
48 | CC(=O)NC(C)(C)c1noc(C2(C#N)CCCCC2)n1 | 22.41
49 | N[C@@H]1CCC[C@@H](Oc2ccc(F)cc2Oc2cccc(F)c2)[C@@H]1O | 35.73
50 | Cc1oc(C(=O)O)cc1S(=O)(=O)Nc1cccc(-c2nccs2)c1 | 15.39
51 | Cn1cc(C(=O)N2CCCC(c3cc(O)n(C)n3)C2)cn1 (stereo not given) | 27.39
52 | CC1CCN(S(=O)(=O)c2cccn(CC(=O)NC3CCCC3)c2=O)CC1 | -1.71
53 | NC(=O)C1CN(C(=O)NCC2(c3ccc(F)cc3)CCC2)CCO1 (stereo not given) | -14.79
54 | CCC[C@H]1CN(C(=O)Cn2ccccc2=O)C[C@@H]1NS(C)(=O)=O | 5.21
55 | CCN1CCN(C(=O)c2ccc(=O)n(C)c2)c2ccccc21 | -22.63
56 | c1ncc(-c2cn(CCSc3cnn[nH]3)nn2)cn1 | 70.58
57 | O=C1CCN(C(=O)C2(c3ccc(F)cc3)CCCCC2)CCN1 | -41.64
58 | Cc1c(F)cccc1CN1CCn2nc(CNC(=O)N(C)C)cc2C1 | 21.08
59 | O=C(COC[C@@]12CCC[C@@H]1CN(C1CCCC1)C2)N1CCCC1 | -9.14
60 | Cn1c2c(ccc1=O)CC(Nc1ncc(F)cn1)CC2 (stereo not given) | 6.22
61 | Cc1nc(N(Cc2ccncc2)CC2CCCO2)c2ccsc2n1 (stereo not given) | -59.39
62 | CC(C)(C)c1ncc(CNCC2CCCn3ccnc32)s1 (stereo not given) | 52.98
63 | CC(C)c1ncc(CN2CCCC(CO)C2)cn1 (stereo not given) | 1.42
64 | O=C(c1ccncc1F)N1CC2CC1(C(=O)N1CCCC1)C2 | 33.14
65 | CCc1c(C(=O)N2CCOC(C)(C)C2)cnn1-c1ccccn1 | 61.63
